Tests used:
Test in all cases: PBM binding z-score (relative to random genomic background probes); higher = stronger binding; sequences stand for … in GC…GCGATTGACAGCGTAGAATGAAGG
[1] = tested on: FXR:RXRa (NR concentration 270 nM, RXRa partner concentration 90 nM)
Method in brief: (§1)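 Custom Agilent 4×180K protein-binding microarrays carried double-stranded probes, each with a 34-nt variable region. These regions held direct-repeat seeds, single-nucleotide variants, half-site ablations and random human genomic background sequences. Ligand-free nuclear receptor dimers were incubated on the arrays for 1 h, antibodies against each partner (one per run) detected binding, and scanned fluorescence was regression-normalized. Binding z-scores take the random background probes as reference.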

[2] = tested on: LXRa:RXRa (NR concentration 270 nM, RXRa partner concentration 90 nM)
Method in brief: as §1

[3] = tested on: LXRa homodimer (NR concentration 270 nM)
Method in brief: as §1

[4] = tested on: LXRb:RXRa (NR concentration 270 nM, RXRa partner concentration 90 nM)
Method in brief: as §1

[5] = tested on: LXRb homodimer (NR concentration 270 nM)
Method in brief: as §1

[6] = tested on: PPARa:RXRa (NR concentration 270 nM, RXRa partner concentration 90 nM)
Method in brief: as §1

[7] = tested on: PPARg:RXRa (NR concentration 180 nM, RXRa partner concentration 90 nM)
Method in brief: as §1

[8] = tested on: PPARg:RXRa 270nM:90nM, anti-RXR (NR concentration 270 nM, RXRa partner concentration 90 nM)
Method in brief: as §1

[9] = tested on: PPARg:RXRa 30nM:10nM, anti-RXR (NR concentration 30 nM, RXRa partner concentration 10 nM)
Method in brief: as §1

[10] = tested on: PPARg:RXRa 90nM:30nM, anti-RXR (NR concentration 90 nM, RXRa partner concentration 30 nM)
Method in brief: as §1

[11] = tested on: PPARg:RXRa DBDmut IVT, anti-RXR (DBD mutation: RXRa K156A/R161A, NR concentration 270 nM, RXRa partner concentration 90 nM)
Method in brief: as §1

[12] = tested on: PPARg:RXRa IVT, anti-PPARg (NR concentration 270 nM, RXRa partner concentration 90 nM)
Method in brief: as §1

[13] = tested on: PPARg DBDmut:RXRa IVT, anti-PPARg (DBD mutation: PPARg1 K132A/R137A, NR concentration 270 nM, RXRa partner concentration 90 nM)
Method in brief: as §1

[14] = tested on: PPARg DBDmut IVT, anti-PPARg (DBD mutation: PPARg1 K132A/R137A, NR concentration 270 nM)
Method in brief: as §1

[15] = tested on: PPARg homodimer (NR concentration 180 nM)
Method in brief: as §1

[16] = tested on: PXR:RXRa (NR concentration 270 nM, RXRa partner concentration 90 nM)
Method in brief: as §1

[17] = tested on: PXR homodimer (NR concentration 270 nM)
Method in brief: as §1

[18] = tested on: RARa:RXR (NR concentration 270 nM, RXRa partner concentration 90 nM)
Method in brief: as §1

[19] = tested on: RARa homodimer (NR concentration 270 nM)
Method in brief: as §1

[20] = tested on: RARb:RXRa (NR concentration 270 nM, RXRa partner concentration 90 nM)
Method in brief: as §1

Sequence	PBM binding z-score [1]	PBM binding z-score [2]	PBM binding z-score [3]	PBM binding z-score [4]	PBM binding z-score [5]	PBM binding z-score [6]	PBM binding z-score [7]	PBM binding z-score [8]	PBM binding z-score [9]	PBM binding z-score [10]	PBM binding z-score [11]	PBM binding z-score [12]	PBM binding z-score [13]	PBM binding z-score [14]	PBM binding z-score [15]	PBM binding z-score [16]	PBM binding z-score [17]	PBM binding z-score [18]	PBM binding z-score [19]	PBM binding z-score [20]
ATACCAAGGTGATCGTGAGGTCGCTGATACTAAC	1.23	0.653	0.154	0.766	-0.474	1.15	0.701	0.558	-0.172	0.198	0.629	1.43	0.343	0.406	0.832	1.86	0.225	1.66	-0.0146	1.43
ATATGTAGGTTACATCCGGGTCATTCAAGCTATG	2.46	4.38	1.74	3.45	0.746	4.7	6.29	5.22	2.73	4.53	7.38	7.61	3.54	2.95	2.2	3.81	1.61	4.07	0.831	2.43
CTACCAAGGTGAACAAGGTCGGTGATTACTATTC	0.778	0.251	-0.361	0.578	-0.54	1.69	0.819	0.753	-0.269	0.288	1.91	2.78	0.327	-0.584	0.38	0.812	0.00939	1.11	0.0895	1.97
CCTAGTGGGCCACGAAAGGTCATTGATTCAGTGA	3.59	5.34	4.51	4.3	0.26	4.7	4.51	4.88	2.04	4.15	5.45	5.59	0.164	-0.293	2.95	5.35	1.17	5.06	0.966	3.93
CGTCCAAGGTCAAAGGTCAGTCAAGAGATGACGG	8.41	6.97	3.05	6.77	1.83	7.07	10.9	8.99	7.83	9.18	3.88	5.75	0.706	-0.299	2.8	7.08	1.81	9.03	1.5	5.97
ATCGAAAGGTCGACGATGTGAGTATACACCGTTT	3.67	3.02	-0.0144	2.55	0.246	4.4	2.46	2.71	0.896	1.84	0.505	1.37	0.994	1.25	1.43	2.29	0.0146	3.17	0.516	3.94
